Calls of active or inactive are those of the source. Unless noted, the rule behind the calls is not given here.
Experiments:
[1] = anti-His antibody binders, primary screen, artefact control for SMM control protein annotation, biochemical, small-molecule microarray, 635 nm fluorescence (AID 1128); conditions: anti-His Alexa647 antibody binding, higher = more signal;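 note: score merges feature fluorescence with signal-to-noise for each printed compound spot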
[2] = system: Human papillomavirus type 1a E7 protein (residues 1-88); test: HPV1a E7 small-molecule binders, primary screen, biochemical, small-molecule microarray, residues 1-88, 635 nm (AID 1129); conditions: small-molecule microarray binding, fluorescence 635 nm; higher = more signal
[3] = target: Focal adhesion kinase 1 (Homo sapiens) (UniProt Q05397); test: small-molecule microarray binders of FAK, primary screen, biochemical, 635/667 nm fluorescence, BSA, DTT (AID 1130); conditions: PTK2 binding, 635 nm fluorescence, higher = more signal;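 note: composite of spot emission at 667 nm and signal to noise over triplicate slides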
Chain of Focal adhesion kinase 1 (Homo sapiens) (Q05397 whole entry, looked up): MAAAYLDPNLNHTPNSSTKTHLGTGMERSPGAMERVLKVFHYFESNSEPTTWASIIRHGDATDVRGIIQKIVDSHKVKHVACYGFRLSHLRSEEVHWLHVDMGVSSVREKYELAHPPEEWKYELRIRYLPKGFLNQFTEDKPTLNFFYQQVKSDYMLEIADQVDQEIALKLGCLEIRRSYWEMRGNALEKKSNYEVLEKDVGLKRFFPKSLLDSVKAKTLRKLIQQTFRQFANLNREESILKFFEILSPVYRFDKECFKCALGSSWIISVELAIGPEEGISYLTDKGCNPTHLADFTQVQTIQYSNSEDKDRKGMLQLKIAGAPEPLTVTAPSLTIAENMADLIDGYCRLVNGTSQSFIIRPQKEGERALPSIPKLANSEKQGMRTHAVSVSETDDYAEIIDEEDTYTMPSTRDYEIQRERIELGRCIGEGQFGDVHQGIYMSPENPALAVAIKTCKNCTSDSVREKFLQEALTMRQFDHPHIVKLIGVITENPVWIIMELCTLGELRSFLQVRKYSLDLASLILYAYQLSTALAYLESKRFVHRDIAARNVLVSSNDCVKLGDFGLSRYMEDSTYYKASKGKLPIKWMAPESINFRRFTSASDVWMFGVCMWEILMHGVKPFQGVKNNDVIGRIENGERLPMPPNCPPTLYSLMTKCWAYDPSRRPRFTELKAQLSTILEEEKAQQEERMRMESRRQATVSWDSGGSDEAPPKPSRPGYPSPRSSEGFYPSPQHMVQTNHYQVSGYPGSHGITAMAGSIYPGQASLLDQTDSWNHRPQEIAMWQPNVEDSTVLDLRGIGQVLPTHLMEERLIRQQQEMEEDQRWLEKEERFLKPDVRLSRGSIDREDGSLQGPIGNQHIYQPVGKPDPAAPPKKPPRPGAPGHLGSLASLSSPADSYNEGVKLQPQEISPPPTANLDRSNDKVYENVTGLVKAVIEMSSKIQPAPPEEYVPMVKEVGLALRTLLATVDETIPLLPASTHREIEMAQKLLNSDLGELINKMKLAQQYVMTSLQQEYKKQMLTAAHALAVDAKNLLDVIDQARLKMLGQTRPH

[4] = system: Fibrinogen (Alexa647-labelled); test: fibrinogen binders on compound microarrays, profiling panel, artefact control for SMM control-protein annotation, biochemical, small-molecule microarray, 635/667 nm fluorescence (AID 1131); conditions: fibrinogen-A647 binding fluorescence, higher = more signal;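 note: z-score merges 667 nm fluorescence with per-spot signal-to-noise over triplicate slides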
[5] = target: Follistatin (Homo sapiens) (UniProt P19883); test: follistatin binders on small-molecule microarrays, primary screen, biochemical, small-molecule microarray, 635/667 nm fluorescence (AID 1132); conditions: FST binding, 635 nm fluorescence, higher = more signal
Chain of Follistatin (Homo sapiens) (P19883 whole entry, looked up): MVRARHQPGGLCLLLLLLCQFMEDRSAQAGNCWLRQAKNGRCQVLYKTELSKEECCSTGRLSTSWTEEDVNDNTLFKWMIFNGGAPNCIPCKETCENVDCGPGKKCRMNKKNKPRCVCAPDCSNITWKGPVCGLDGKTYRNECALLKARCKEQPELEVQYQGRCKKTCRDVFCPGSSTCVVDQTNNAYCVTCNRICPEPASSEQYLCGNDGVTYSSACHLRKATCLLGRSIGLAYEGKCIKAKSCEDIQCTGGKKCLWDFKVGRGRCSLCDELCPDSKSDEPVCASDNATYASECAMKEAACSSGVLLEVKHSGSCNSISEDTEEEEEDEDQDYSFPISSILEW

[6] = target: Fibroblast growth factor 2 (Homo sapiens) (UniProt P09038); test: FGF2 binders on small-molecule microarrays, primary screen, biochemical, small-molecule microarray, 635/667 nm fluorescence (AID 1133); conditions: small-molecule microarray binding, FGF2, fluorescence 635/667; higher = more signal
Chain of Fibroblast growth factor 2 (Homo sapiens) (P09038 whole entry, looked up): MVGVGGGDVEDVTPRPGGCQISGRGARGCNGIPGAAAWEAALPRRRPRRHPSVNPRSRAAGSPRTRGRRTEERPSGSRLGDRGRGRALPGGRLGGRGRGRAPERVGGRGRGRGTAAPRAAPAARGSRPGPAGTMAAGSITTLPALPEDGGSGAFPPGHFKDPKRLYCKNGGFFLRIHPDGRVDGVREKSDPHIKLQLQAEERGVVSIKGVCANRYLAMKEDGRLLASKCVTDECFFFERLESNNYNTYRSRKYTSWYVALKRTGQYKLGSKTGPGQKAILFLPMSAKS

[7] = mitochondrial membrane potential change in A549 cells, profiling panel, cell-based, JC-1 fluorescence, basal, 24 h, 100 nL (AID 1138); conditions: higher = more signal;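 note: A549 lung adenocarcinoma cells under basal conditions with no added stimulus; test concentration not given here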
Lefty1 = Lefty1 binders on small-molecule microarrays, primary screen, biochemical, small-molecule microarray, 635/667 nm fluorescence (AID 1139); conditions: small-molecule microarray binding, fluorescence 635/667; higher = more signal
[8] = system: wheat germ agglutinin (Triticum aestivum), Alexa647-labelled; test: wheat germ agglutinin binders on compound microarrays, profiling panel, artefact control for SMM control-protein annotation, biochemical, small-molecule microarray, 635/667 nm fluorescence (AID 1140); conditions: WGA-A647 binding, 635 nm fluorescence, higher = more signal;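 note: score merges 667 nm feature emission with signal to noise over triplicate slides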
[9] = target: Luciferin 4-monooxygenase (Photinus pyralis) (UniProt P08659); test: firefly luciferase enzyme inhibitors, primary screen, biochemical, luminescence, purified enzyme, 2006 set (AID 1141); conditions: SteadyGlo luminescence, 30 min, higher = more signal, called active from +8 up or from −8 down;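 note: cell-free assay with purified firefly luciferase at 100 ng per well in PBS; test concentration not given here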
Chain of Luciferin 4-monooxygenase (Photinus pyralis) (P08659 whole entry, looked up): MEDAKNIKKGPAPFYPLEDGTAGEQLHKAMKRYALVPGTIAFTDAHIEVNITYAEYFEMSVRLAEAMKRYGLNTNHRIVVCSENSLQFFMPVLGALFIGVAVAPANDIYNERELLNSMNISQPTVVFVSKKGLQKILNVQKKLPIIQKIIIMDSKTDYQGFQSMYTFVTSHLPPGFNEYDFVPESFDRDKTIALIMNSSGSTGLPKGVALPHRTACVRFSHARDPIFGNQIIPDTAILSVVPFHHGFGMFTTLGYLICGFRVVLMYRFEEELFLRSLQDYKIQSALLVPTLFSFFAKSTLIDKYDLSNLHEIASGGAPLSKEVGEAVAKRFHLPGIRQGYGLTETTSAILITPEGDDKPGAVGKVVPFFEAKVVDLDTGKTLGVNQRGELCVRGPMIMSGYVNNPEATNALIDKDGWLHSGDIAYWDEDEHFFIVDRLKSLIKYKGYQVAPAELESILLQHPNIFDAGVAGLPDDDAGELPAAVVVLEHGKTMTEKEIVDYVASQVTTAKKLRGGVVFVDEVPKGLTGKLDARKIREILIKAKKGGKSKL

[10] = system: Wnt5a (protein binding on small-molecule microarray); test: Wnt5a binders on small-molecule microarray, primary screen, biophysical, 635/667 nm fluorescence (AID 1142); conditions: 635 nm fluorescence, higher = more signal;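 note: fluorescence read at 667 nm with signal to noise per printed feature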
[11] = cell viability in Huh7 cells, primary screen, cytotoxicity control for HCV replication inhibitor project, CellTiter-Glo luminescence, basal, 48 h (AID 1143); conditions: Huh7 HCV replicon, higher = more signal, called active from +8 up or from −8 down;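 note: Huh7 hepatoma cells carrying a hepatitis C replication reporter with no stimulus; test concentration not given here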
[12] = P. aeruginosa biofilm formation inhibitors, primary screen, PAO1 strain, BacTiter-Glo luminescence, LB-PBS (AID 1144); conditions: 12 h, higher = more signal
[13] = CREB reporter modulators without forskolin, primary screen, cell-based, PC12, CRE-LacZ reporter, unstimulated (AID 1145); conditions: no forskolin, luminescence, 4.5 h, higher = more signal, called active from +8 up or from −8 down
[14] = CREB reporter modulators under forskolin, primary screen, cell-based, PC12, CRE-LacZ reporter, forskolin-stimulated (AID 1146); conditions: luminescence, 4.5 h, higher = more signal, called active from +8 up or from −8 down;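 note: PC12 cells with 6xCRE LacZ reporter stimulated by forskolin 10 µM; beta-galactosidase reporter signal reflecting CREB driven transcription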
[15] = target: Streptavidin (Streptomyces avidinii) (UniProt P22629); test: streptavidin binders on small-molecule microarray, primary screen, artefact control for SMM compound annotation, biophysical, 635/667 nm fluorescence (AID 1147); conditions: streptavidin binding, higher = more signal;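 note: signal reflects streptavidin binding to arrayed compounds as a control protein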
Chain of Streptavidin (Streptomyces avidinii) (P22629 whole entry, looked up): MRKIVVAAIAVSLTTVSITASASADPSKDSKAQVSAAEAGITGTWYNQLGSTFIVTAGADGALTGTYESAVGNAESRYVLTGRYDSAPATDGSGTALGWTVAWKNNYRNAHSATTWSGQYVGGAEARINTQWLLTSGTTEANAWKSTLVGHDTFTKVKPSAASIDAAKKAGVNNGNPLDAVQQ

[16] = small-molecule binders of probe aInhba, primary screen, biochemical, small-molecule microarray, 635/667 nm fluorescence (AID 1148); conditions: higher = more signal;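 note: score merges 667nm spot fluorescence with signal-to-noise for antibody binding to printed compounds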
Torsin-1A (Homo sapiens) [17] = target: Torsin-1A (Homo sapiens) (UniProt O14656); test: torsin A binders from cell lysate, primary screen, small-molecule microarray, wild-type, 635/667 nm (AID 1149); conditions: COS7 hTOR1A-WT lysate, 635 nm fluorescence, higher = more signal
Chain of Torsin-1A (Homo sapiens) (O14656 whole entry, looked up): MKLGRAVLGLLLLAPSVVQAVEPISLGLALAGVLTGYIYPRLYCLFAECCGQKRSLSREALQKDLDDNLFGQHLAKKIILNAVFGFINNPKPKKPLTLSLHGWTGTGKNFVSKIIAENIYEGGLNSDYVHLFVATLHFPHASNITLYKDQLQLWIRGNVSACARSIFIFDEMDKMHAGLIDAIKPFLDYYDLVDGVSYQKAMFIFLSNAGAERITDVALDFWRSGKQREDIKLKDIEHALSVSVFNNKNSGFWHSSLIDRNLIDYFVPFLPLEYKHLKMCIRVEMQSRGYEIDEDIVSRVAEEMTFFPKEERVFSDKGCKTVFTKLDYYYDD

Torsin-1A (Homo sapiens) [18] = target: Torsin-1A (Homo sapiens) (UniProt O14656); test: small-molecule binders of mutant TOR1A in lysate, primary screen, cell lysate, small-molecule microarray, COS7 lysate, 635/667 nm fluorescence (AID 1150); conditions: COS7 hTOR1A mutant lysate, 635 nm fluorescence, higher = more signal;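 note: score pools 667 nm emission and signal to noise measuring lysate protein binding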
[19] = system: Sonic hedgehog protein (Shh); test: small-molecule binders of Shh protein, primary screen, biochemical, small-molecule microarray, 635/667 nm fluorescence (AID 1151); conditions: small-molecule microarray binding, 635 nm fluorescence; higher = more signal;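 note: Shh protein binding to compounds spotted on small-molecule microarray slides; score combines spot fluorescence intensity with signal-to-noise across triplicate slides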

Compound | composite z-score [1] | composite z-score [2] | composite z-score [3] | composite z-score [4] | composite z-score [5] | composite z-score [6] | z-score [7] | composite z-score (Lefty1) | composite z-score [8] | z-score [9] | composite z-score [10] | z-score [11] | z-score [12] | z-score [13] | z-score [14] | composite z-score [15] | composite z-score [16] | composite z-score (Torsin-1A (Homo sapiens) [17]) | composite z-score (Torsin-1A (Homo sapiens) [18]) | composite z-score [19]
CO[C@H]1COC(=O)[C@H](C)NC(=O)[C@@H](C)COC(=O)CC=C[C@@H]1C | -0.133 | -0.0179 | -0.274 | -0.177 | 0.598 | 1.34 | -0.855 | 0.572 | -0.114 | 0.514 (inactive) | -0.185 | -0.068 (inactive) | -0.865 (inactive) | 0.341 (inactive) | -0.178 (inactive) | -0.356 | -0.016 | 1.24 | 0.296 | 1.47
CCc1cc2c(nc1CC)CCN(CCC(C)=NOC(C)CN1CCCc3nc(C)c(C)cc31)C2 (stereo not given) | -0.295 | 0.973 | 0.63 | 0.398 | 1.31 | 0.631 | 1.2 | 1.29 | 0.467 | 0.62 (inactive) | 0.56 | -0.0844 (inactive) | -0.129 (inactive) | 1.14 (inactive) | 0.534 (inactive) | 0.854 | 0.341 | 1.31 | 0.748 | 1.35
COC(=O)[C@H](C)NC(=O)CCC1CC(OC(=O)NCc2ccc3c(c2)OCO3)CC2(CCCC(COC(=O)NCCOc3ccccc3)O2)O1 (stereo not given in full) | 0.486 | 1.15 | 0.0281 | 0.59 | 0.463 | 1.09 | 1.09 | 0.735 | 0.262 | -0.314 (inactive) | 0.12 | -1.55 (inactive) | -1.53 (inactive) | -0.349 (inactive) | -0.422 (inactive) | 0.607 | -0.128 | 0.248 | 0.492 | 1.67
O=C1CCCC2OC12C(O)CCc1ccccc1 (stereo not given) | 0.259 | -0.0206 | 0.0538 | 0.558 | 0.321 | 0.268 | 0.112 | 0.279 | -0.0681 | -0.443 (inactive) | 0.154 | 0.564 (inactive) | 0.357 (inactive) | 1.18 (inactive) | 0.0396 (inactive) | 0.035 | -0.214 | 0.0994 | -0.0582 | 0.174
CC(C)N1CC=CC23O[C@@H]4C=CCCOC(=O)C4[C@H]2C(=O)N(CCCCCCO)[C@@H]3C1=O (stereo not given in full) | -0.112 | -0.807 | -0.268 | -1.2 | -0.851 | -1.6 | 0.526 | -0.187 | -1.32 | -0.127 (inactive) | -0.952 | 0.471 (inactive) | -0.454 (inactive) | -0.488 (inactive) | -0.905 (inactive) | -0.717 | -0.003 | -1.12 | -1.57 | 0.011
CCOC(=O)NN=C1C[C@@H](O)[C@@H](O)[C@@H]2[C@@H]3C(=O)N(C[C@@H]4CCCO4)C(=O)[C@@H]3CC[C@@H]12 | 0.193 | 0.329 | 0.295 | 0.216 | 0.306 | 0.436 | 0.39 | 0.344 | 0.386 | -0.439 (inactive) | -0.0127 | 0.0688 (inactive) | 0.139 (inactive) | -0.658 (inactive) | 0.75 (inactive) | 0.293 | -0.0933 | 0.298 | 0.76 | 0.111
CC(C)(C)OC(=O)CC[C@]1(C(=O)NCc2ccccc2)N=C(c2ccc(OCCCO)cc2)O[C@H]1c1ccccc1 | 1.99 | 1.26 | 1.36 | 0.983 | 0.362 | 0.487 | 0.949 | -0.326 | 0.732 | 0.172 (inactive) | 1.01 | -3.16 (inactive) | -1.77 (inactive) | 0.699 (inactive) | -1.23 (inactive) | 1.58 | 0.347 | 0.712 | 1.11 | -0.349
CC(C)=CCCC(C)=CCON=C1[C@H]2CCn3c(=O)n(C)c(=O)n3[C@H]2[C@H](O)[C@@H]2O[C@H]12 | 0.957 | 0.968 | -0.236 | 0.674 | 0.865 | 0.896 | 0.637 | 1.37 | 0.115 | -0.284 (inactive) | 0.287 | 0.583 (inactive) | 1.13 (inactive) | 0.519 (inactive) | -0.0697 (inactive) | 0.203 | -0.12 | 1.15 | 0.898 | 1.98
CO[C@@H]1COC(=O)CC=C[C@@H](C)[C@@H]2C=C[C@H](O)[C@@H](COC(=O)CCC[C@H]1C)O2 | 1.59 | -0.442 | -0.382 | -0.478 | 1.06 | 1.3 | -0.992 | 1.08 | -0.0297 | 0.732 (inactive) | 0.0796 | -0.493 (inactive) | 0.0169 (inactive) | -2.36 (inactive) | -1.91 (inactive) | 1.35 | -0.118 | 0.858 | 1.6 | 1.55
C/C=C\[C@@H](NCc1ccccc1Br)[C@@H](O)Cc1ccccc1 | -0.13 | -0.469 | -0.119 | -0.641 | -0.604 | -1.4 | -1.4 | -0.972 | -0.819 | 0.979 (inactive) | -0.771 | -5.43 (inactive) | 0.541 (inactive) | 0.857 (inactive) | 0.567 (inactive) | -0.838 | -0.153 | 0.0908 | -0.27 | -1.3

— PubChem BioAssay
